Here are results for six molecules from PubChem BioAssay (Tox21).

The target of test [1] is Thyrotropin receptor (Homo sapiens) (UniProt P16473). In words: qHTS assay to identify small molecule agonists of the thyroid stimulating hormone receptor (TSHR) signaling pathway (AID 1224843; calls by dose curve; note: nearly all actives have a fitted effect of over 45% in size). Put shortly: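 Steps: seed 800 TSHR-HEK293 cells per well; add test compound and hold 30 min at ambient temperature; dispense cAMP-d2 then anti-cAMP cryptate; incubate 1 h at ambient; measure fluorescence intensity.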
Sequence of Thyrotropin receptor (Homo sapiens) (P16473 whole entry, looked up): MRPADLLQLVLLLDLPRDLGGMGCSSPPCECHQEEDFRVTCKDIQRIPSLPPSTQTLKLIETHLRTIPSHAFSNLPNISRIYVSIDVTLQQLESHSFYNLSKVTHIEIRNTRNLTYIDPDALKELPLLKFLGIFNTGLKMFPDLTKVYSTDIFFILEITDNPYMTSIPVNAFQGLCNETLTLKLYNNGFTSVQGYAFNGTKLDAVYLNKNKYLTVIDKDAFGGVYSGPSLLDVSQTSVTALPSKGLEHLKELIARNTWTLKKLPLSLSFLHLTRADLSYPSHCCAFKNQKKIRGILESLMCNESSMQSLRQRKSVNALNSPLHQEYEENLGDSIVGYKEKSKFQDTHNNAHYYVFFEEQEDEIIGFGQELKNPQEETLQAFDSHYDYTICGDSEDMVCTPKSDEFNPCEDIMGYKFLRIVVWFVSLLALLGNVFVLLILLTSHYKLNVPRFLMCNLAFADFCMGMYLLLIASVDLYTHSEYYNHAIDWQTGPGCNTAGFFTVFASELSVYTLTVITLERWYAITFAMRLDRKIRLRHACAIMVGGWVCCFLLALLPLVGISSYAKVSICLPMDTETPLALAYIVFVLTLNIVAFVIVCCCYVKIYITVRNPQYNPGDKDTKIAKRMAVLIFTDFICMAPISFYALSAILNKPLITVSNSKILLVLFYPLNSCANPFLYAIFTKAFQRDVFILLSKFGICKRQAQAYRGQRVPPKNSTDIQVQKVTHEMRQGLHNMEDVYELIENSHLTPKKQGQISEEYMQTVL
Background: qHTS replaces the single test concentration by a dilution series.

Test [2] is described as follows: qHTS assay to identify small molecule agonists of the hypoxia (HIF-1) signaling pathway - cell viability counter screen (AID 1224844; calls by dose curve; note: nearly all actives have a fitted effect of over 50% in size). Put shortly: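 Luminescent ATP content (CellTiter-Glo, 30 min, room temperature) served as the viability measure in HRE-bla ME-180 cells exposed to compounds for 17 hrs in low-serum medium (0.5% dialyzed FBS).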
The nature of test [3]: qHTS assay to identify small molecule agonists of H2AX (AID 1224845; active = well fitted activation curve with a large enough effect in the signal ratio in the repeat runs, not every such curve was filed as active; the % refers to the signal ratio). A digest of the protocol: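 Wild-type CHO-K1 cells, plated overnight, exposed 3hr at 37C to 15 concentrations (0.76% DMSO final). Lysed, then HTRF anti-pH2AX (S139) cryptate and anti-H2AX-d2 antibodies, 24 hr room temperature; 665/620 nm emission read.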
A short description of test [4]: qHTS assay to identify small molecule agonists of the hypoxia (HIF-1) signaling pathway (AID 1224846; active = well fitted activation curve with a large enough effect in the signal ratio in the repeat runs, not every such curve was filed as active; the % refers to the signal ratio). A digest of the protocol:
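Measured by blue/green FRET after loading CCF4-AM: beta-lactamase expressed from a hypoxia response element in ME-180 cells. Test agents were delivered in DMSO and left 17 hrs; cells had been plated 5 hrs earlier in low-serum (0.5% dialyzed FBS) medium.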

The nature of test [5]: qHTS assay to identify small molecule agonists of H2AX - cell viability counter screen (AID 1224847; calls by dose curve; note: top concentration of the series differs between compounds; nearly all actives have a fitted effect of over 30% in size). A digest of the protocol:
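For this counter screen, overnight-attached CHO-K1 cells received test compounds (15 concentrations, 0.76% DMSO final); 3 hr later at 37C, CellTiter-Glo reagent was added and luminescence recorded after 30 min at room temperature.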

Test [6] in a line: qHTS assay to identify small molecule antagonists of the estrogen related receptor (ERR) signaling pathway from Tox21 library (AID 1224848). Note: nearly all actives have a fitted effect of over 50% in size. A digest of the protocol: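 Luminescent reporter read-out (ONE-Glo) from NTP's ERR cell line after 18 h treatment at 37 C with DMSO-dissolved Tox21 compounds; cells pre-plated 6 h beforehand at 2,000 per well.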
Test [7] is described as follows: qHTS assay to identify small molecule agonists of the estrogen related receptor (ERR) signaling pathway from Tox21 library (AID 1224849; calls by dose curve; note: nearly all actives have a fitted effect of over 15% in size). The settings on record: ERR reporter cell line, ONE-Glo luciferase, 18 h; at 92.4 µM (top of the series) unless noted. Put shortly:
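We plated ERR reporter cells, waited 6 h, added compounds in DMSO by pin tool and incubated them 18 h at 37 C. ONE-Glo was then added and luminescence read after 30 min.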

Test [8] is described as follows: qHTS RealTime-Glo MT Cell Viability Assay in HepG2 cells - 24 hour (AID 1224867). Note: nearly all actives have a fitted effect of over 50% in size. A digest of the protocol: (§1)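 HepG2 suspension premixed with RealTime-Glo reagents is plated at 600 cells per well and left 5 h at 37 C/5% CO2. Compounds in DMSO then go in, and bioluminescence reflecting viable cell number is recorded over 40 h.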
A short description of test [9]: qHTS RealTime-Glo MT Cell Viability Assay in HEK293 cells - 32 hour (AID 1224868). Note: top concentration of the series differs between compounds; nearly all actives have a fitted effect of over 50% in size. Put shortly: (§2)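 Reads taken at 0, 8, 16, 24, 32 and 40 h from the same wells. HEK293 cells (600/well) carried RealTime-Glo reagents from seeding, with compound added after a 5 h settle at 37 C.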
A short description of test [10]: A CellTox Green Cytotoxicity Assay to monitor cytotoxicity in HEK293 cells - 0 hour (AID 1224869). Note: nearly all actives have a fitted effect of over 50% in size. Put shortly:
(§3)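 Each value comes from one timepoint of a single continuous run in which HEK293 cells with CellTox Green were exposed to compound for up to 40 h at 37 C, dye fluorescence rising with cell death.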

Test [11] can be described thus: qHTS RealTime-Glo MT Cell Viability Assay in HepG2 cells - 40 hour (AID 1224870). Note: nearly all actives have a fitted effect of over 50% in size. Put shortly: (§4)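 HepG2 cells (600/well) mixed with RealTime-Glo MT reagent, settled 5 h at 37 C/5% CO2 before compound addition. Nonlytic NanoLuc luminescence from viable-cell prosubstrate reduction read repeatedly during 40 h treatment at 37 C.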
A short description of test [12]: A CellTox Green Cytotoxicity Assay to monitor cytotoxicity in HEK293 cells - 40 hour (AID 1224871). Note: nearly all actives have a fitted effect of over 45% in size. A digest of the protocol:
as §3

The nature of test [13]: qHTS RealTime-Glo MT Cell Viability Assay in HEK293 cells - 16 hour (AID 1224872). A digest of the protocol:
as §2

Test [14] in a line: qHTS RealTime-Glo MT Cell Viability Assay in HepG2 cells - 8 hour (AID 1224873). Note: nearly all actives have a fitted effect of over 55% in size. A digest of the protocol:
as §4

Test [15] can be described thus: qHTS RealTime-Glo MT Cell Viability Assay in HEK293 cells - 40 hour (AID 1224874). Note: nearly all actives have a fitted effect of over 50% in size. The settings on record: RealTime-Glo luminescence; max response: stronger effect = lower value. Put shortly: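 qHTS format; HEK293 cells with NanoLuc/prosubstrate reagent, 37 C/5% CO2 for 5 h pre-dosing; compounds 23 nL in DMSO; luminescence at each time point reflects viable cells.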
A short description of test [16]: A CellTox Green Cytotoxicity Assay to monitor cytotoxicity in HEK293 cells - 24 hour (AID 1224875). Note: nearly all actives have a fitted effect of over 45% in size. Put shortly:
as §3

A short description of test [17]: A CellTox Green Cytotoxicity Assay to monitor cytotoxicity in HepG2 cells - 16 hour (AID 1224876). Note: nearly all actives have a fitted effect of over 45% in size. A digest of the protocol:
(§5)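 Continuous culture of HepG2 cells with a membrane-impermeant DNA dye; rising fluorescence marks dead cells. Compound exposure lasted up to 40 h at 37 C, with reads every 8 h from 0 h.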

Test [18] is described as follows: qHTS RealTime-Glo MT Cell Viability Assay in HepG2 cells - 32 hour (AID 1224877). Note: nearly all actives have a fitted effect of over 55% in size. Put shortly:
as §1

The nature of test [19]: A CellTox Green Cytotoxicity Assay to monitor cytotoxicity in HepG2 cells - 24 hour (AID 1224878). Note: nearly all actives have a fitted effect of over 45% in size. Put shortly:
as §5

Test [20] in a line: A CellTox Green Cytotoxicity Assay to monitor cytotoxicity in HepG2 cells - 40 hour (AID 1224879). Note: nearly all actives have a fitted effect of over 40% in size. A digest of the protocol: as §5

The structures appear in SMILES notation. Values without a mark were called inactive. Results filed as inconclusive are left out. The source made the active and inactive calls. Unless noted, calls come from the whole dose curve; as a rule, active = well fitted curve in the direction sought with a large enough effect in the repeat runs; inconclusive = weak or mixed curves; inactive = no such curve, though single readings can be large; an effect the other way counts as inactive or inconclusive.
% is set by controls: 0 for no effect and ±100 for the full control effect.

Turning to `CC(=O)Nc1cccc(N)c1`, the Potency entry in test [1], in test [2], in test [3], in [5], in test [6] and in [9] was “inactive” throughout. Also, the Potency result in test [10], in test [11], in test [12], in test [13], in test [16] and in test [17] was “inactive” each time. Further, the Potency result in test [18], in [19] and in test [20] was “inactive” each time. Further, the call in test [4], in test [8] and in test [14] was inactive. For the same molecule, the activity change, positive = activation in test [7] is -3.33%. For the same molecule, the max response in test [15] was 15%.
On to `COC=O`, for which the activation in test [1] is 0.0799% [at 8.39 µM]; in test [4], -0.206% [at 7.01 µM]. Also, the activity change, negative = cytotoxicity was 10.2% [at 6.97 µM] in test [2], -3.81% [at 14 µM] in [5], 4.56% [at 6.97 µM] in [8] and 11.7% [at 6.97 µM] in [13]. The activation (H2AX phosphorylation) in [3] is -1.42% [at 14 µM]. For the same molecule, the activity, negative = inhibition in test [6] was 14% [at 8.39 µM]. For the same molecule, in test [7], the activity change, positive = activation was 6.68% [at 8.39 µM]. The activity change, negative = cytotoxic in test [9] was 18.9% [at 6.97 µM]; in test [11], 0.3% [at 6.97 µM]; in test [18], 2.87% [at 6.97 µM]. For the same molecule, the cytotoxicity in test [10] was -7.29% [at 6.97 µM]; in [19], -6.04% [at 6.97 µM]. Moreover, the cytotoxicity increase in test [12] is -12.8% [at 6.97 µM]; in test [17], -4.94% [at 6.97 µM]; in test [20] it was -7.18% [at 6.97 µM]. Moreover, the viability change, negative = cytotoxic in [14] was 6.21% [at 6.97 µM]. Besides, the max response in test [15] is 19.4%. The activity change in test [16] is -10.8% [at 6.97 µM, stronger effect = higher value].
Take `Cc1cc(C)c(C)c(O)c1`: the Potency result in [1], in test [2], in test [3], in [5], in test [6] and in test [9] was “inactive” throughout. Besides, the Potency result in [10], in test [11], in [12], in test [13], in test [16] and in test [17] was “inactive” each time. Besides, the Potency result in [18], in [19] and in test [20] was “inactive” each time. Besides, the molecule was classed as inactive in [4] and in [14]. For the same molecule, the activity change, positive = activation in test [7] is 1.16%. Moreover, in test [15], the max response was 0.904%.
Consider `CC(=O)Nc1ccccc1O`, for which the Potency result in [1], in test [2], in [3], in test [5], in [6] and in [9] was “inactive” in each case. The Potency result in test [10], in test [11], in [12], in [13], in test [16] and in test [17] was “inactive” throughout. In addition, the Potency result in [18], in test [19] and in test [20] was “inactive” in each case. Also, the outcome in test [4], in test [8] and in [14] was inactive. Besides, in test [7], the activity change, positive = activation was -0.899%. Further, the max response in test [15] was 2.65%.
For the molecule `O=Cc1ccc([N+](=O)[O-])cc1`, the Potency entry in test [1], in test [2], in test [3], in [5], in [6] and in test [9] was “inactive” throughout. Further, the Potency result in test [10], in test [11], in test [12], in test [13], in test [16] and in test [17] was “inactive” throughout. Besides, the Potency entry in [18] and in [20] was “inactive” in each case. The call in [4], in test [8] and in test [14] was inactive. The activity change, positive = activation in test [7] was 51.8% (active). The max response in test [15] was 7.58%.
In the case of `O=P(c1ccccc1)(c1ccccc1)c1ccccc1`, the Potency result in test [1], in test [2], in [3], in test [9], in test [10] and in test [11] was “inactive” each time. In addition, the Potency result in [12], in test [13], in test [16], in [17], in test [18] and in [19] was “inactive” each time. Moreover, the Potency result in [20] is “inactive”. For the same molecule, the molecule was called inactive in test [4], in test [8] and in test [14]. Moreover, the max response in test [15] is -19%.
